9 compounds from PubChem BioAssay (NCI) can be followed below.

Among the test systems are NCI-H23 lung; NCI-H226 lung; NCI-H322M lung; NCI-H460 lung; NCI-H522 lung; A549/ATCC NSCLC; 786-0 renal; COLO 205 colon; DU-145 prostate; K-562 leukemia; MALME-3M melanoma; MDA-MB-231 breast; RXF 393 renal; SF-268 CNS; SF-539 CNS; UACC-257 melanoma; M14 melanoma; HCT-15 colon; SF-295 CNS; HOP-62 NSCLC.
What all share (assay): NCI-60 one-dose screen, 48 h (100 = growth as untreated, 0 = no growth, -100 = all killed)
What all share (conditions): 10 µM unless noted

This is part of a sample that, as a whole, favours compounds with a hit. Of some 83,000 tested, about 20% had one in any assay.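 A percent growth of 40 corresponds to 60% growth inhibition; 0 means no net growth; -100 means all cells died. Active threshold: below 10.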 Values without a mark were called inactive. The source made the active and inactive calls.

For `O=C1/C(=N/O)CCc2ccccc21`, the growth is 98.1% with NCI-H23 lung; 101% in the experiment on NCI-H226 lung; 102% with NCI-H322M lung; 92.6% in the experiment on NCI-H460 lung; 94% in the experiment on NCI-H522 lung; 103% in the experiment with A549/ATCC NSCLC. The growth with 786-0 renal is 111%; with COLO 205 colon it was 100%; in the experiment with DU-145 prostate it was 100%; with K-562 leukemia, 19.4%; in the experiment on MALME-3M melanoma it was 91.7%; with MDA-MB-231 breast, 79.7%. The growth in the experiment on RXF 393 renal is 96.7%; with SF-268 CNS, 91%; with SF-539 CNS, 88.5%; in the experiment with UACC-257 melanoma, 90.7%; in the experiment with M14 melanoma it was 104%; in the experiment with HCT-15 colon it was 102%.
Regarding `OC(Cc1cccnc1)c1ccccc1` (configuration not stated), the growth in the experiment on NCI-H23 lung is 103%; in the experiment with NCI-H226 lung it was 107%; with NCI-H322M lung, 95.9%; with NCI-H460 lung it was 98%; with NCI-H522 lung, 101%; in the experiment on A549/ATCC NSCLC, 94.8%. The growth with 786-0 renal is 108%; with COLO 205 colon, 114%; in the experiment with K-562 leukemia, 101%; in the experiment with MALME-3M melanoma, 111%; with MDA-MB-231 breast, 92.1%; in the experiment with RXF 393 renal it was 114%. Further, the growth was 104% with SF-295 CNS; 98.6% in the experiment on SF-539 CNS; 101% with UACC-257 melanoma; 106% in the experiment on M14 melanoma; 104% in the experiment on HCT-15 colon.
In the case of `NC(=O)SCC(=O)Nc1ccccc1-c1ccccc1`, the growth with NCI-H23 lung is 97.2%; in the experiment with NCI-H226 lung it was 117%; in the experiment on NCI-H322M lung it was 106%; in the experiment with NCI-H460 lung, 116%; in the experiment with NCI-H522 lung it was 50.1%; in the experiment with A549/ATCC NSCLC, 91.7%. For the same compound, the growth with 786-0 renal was 95.5%; in the experiment on COLO 205 colon, 95.3%; in the experiment on K-562 leukemia it was 103%; in the experiment with MALME-3M melanoma, 158%; in the experiment with MDA-MB-231 breast, 99.7%; in the experiment on RXF 393 renal it was 138%. Moreover, the growth in the experiment with SF-295 CNS was 109%; in the experiment with SF-539 CNS, 89.5%; with UACC-257 melanoma it was 85.7%; with M14 melanoma it was 97.7%.
Consider `CCCc1cccc(CCC)c1O`, for which the growth with NCI-H23 lung is 100%; with NCI-H226 lung, 106%; in the experiment with NCI-H322M lung, 124%; in the experiment with NCI-H460 lung, 106%; in the experiment on NCI-H522 lung, 89.9%; in the experiment on A549/ATCC NSCLC, 98.2%. Further, the growth in the experiment with 786-0 renal was 110%; with COLO 205 colon, 116%; in the experiment with DU-145 prostate, 120%; with K-562 leukemia, 104%; with MALME-3M melanoma it was 131%; in the experiment on MDA-MB-231 breast it was 125%. Further, the growth in the experiment with RXF 393 renal was 121%; in the experiment with SF-268 CNS, 109%; in the experiment on SF-295 CNS, 91.4%; with SF-539 CNS, 118%; in the experiment on UACC-257 melanoma, 93.3%; in the experiment on HCT-15 colon it was 107%.
On to `CCCCCCCCSc1ncnc2c1ncn2CO`, for which the growth with NCI-H23 lung is 50.8%; in the experiment on NCI-H226 lung it was 58.5%; with NCI-H322M lung it was 140%; in the experiment with NCI-H460 lung it was 86.6%; in the experiment on NCI-H522 lung, 66.4%; in the experiment on A549/ATCC NSCLC, 102%. Besides, the growth was 85.5% in the experiment on 786-0 renal; 104% in the experiment with COLO 205 colon; 90.9% in the experiment with DU-145 prostate; 73.7% in the experiment with K-562 leukemia; 118% in the experiment with MALME-3M melanoma; 98.2% in the experiment with MDA-MB-231 breast. For the same compound, the growth in the experiment with RXF 393 renal is 55.2%; in the experiment on SF-268 CNS it was 97.6%; in the experiment on SF-295 CNS, 67.7%; with SF-539 CNS, 86.3%; with UACC-257 melanoma it was 81.6%; in the experiment with M14 melanoma, 97.7%. Moreover, the growth in the experiment on HCT-15 colon is 97.1%.
For `COc1cc(C2NC(c3ccc(Cl)cc3)C(C)C(=NC(=O)c3cnccn3)C2C)cc(OC)c1OC` (configuration not stated), the growth is 90.7% in the experiment on NCI-H23 lung; 102% in the experiment on NCI-H226 lung; 113% in the experiment with NCI-H322M lung; 103% in the experiment on NCI-H460 lung; 85.4% in the experiment on NCI-H522 lung; 98.8% with A549/ATCC NSCLC. Also, the growth in the experiment with 786-0 renal is 91.6%; in the experiment on DU-145 prostate it was 115%; in the experiment with MALME-3M melanoma, 79.8%; in the experiment with MDA-MB-231 breast it was 104%; in the experiment on RXF 393 renal it was 93.8%; with SF-268 CNS, 97.2%. Also, the growth is 106% in the experiment with SF-295 CNS; 89.8% with SF-539 CNS; 120% in the experiment with UACC-257 melanoma; 96.9% in the experiment on M14 melanoma; 81% with HCT-15 colon.
Regarding `O=C(O)c1ccc(NC(=O)c2cccc(Nc3ccnc(C(F)(F)F)c3)c2)cc1`, the growth was 102% in the experiment with NCI-H23 lung; 99.8% with NCI-H226 lung; 101% with NCI-H322M lung; 107% in the experiment with NCI-H460 lung; 87% in the experiment with NCI-H522 lung; 106% with A549/ATCC NSCLC. The growth was 97.9% in the experiment with 786-0 renal; 112% in the experiment with COLO 205 colon; 116% with DU-145 prostate; 105% in the experiment on K-562 leukemia; 93.5% with MALME-3M melanoma; 110% in the experiment with MDA-MB-231 breast. In addition, the growth was 103% with RXF 393 renal; 104% with SF-268 CNS; 88.8% in the experiment on SF-295 CNS; 106% in the experiment with SF-539 CNS; 98.7% with UACC-257 melanoma; 95.6% with M14 melanoma. Also, in the experiment with HCT-15 colon, the growth was 96.5%.
With `CC(=O)Oc1ccc(C23c4ccccc4C2(OC(C)=O)c2cc(OC(C)=O)ccc23)cc1` (configuration not stated), the growth is 96.2% in the experiment on NCI-H23 lung; 140% in the experiment with NCI-H226 lung; 107% in the experiment on NCI-H322M lung; 53.1% with HOP-62 NSCLC; 88.7% in the experiment with NCI-H460 lung; 97% in the experiment with A549/ATCC NSCLC. The growth was 69.3% in the experiment on 786-0 renal; 95.5% in the experiment on COLO 205 colon; 103% in the experiment on DU-145 prostate; 63.4% with K-562 leukemia; 137% in the experiment with MALME-3M melanoma; 73.9% with MDA-MB-231 breast. Besides, the growth is 93.5% in the experiment on RXF 393 renal; 94.3% in the experiment on SF-268 CNS; 96.9% in the experiment with SF-295 CNS; 100% in the experiment with SF-539 CNS; 105% with UACC-257 melanoma; 104% in the experiment on M14 melanoma. For the same compound, the growth with HCT-15 colon is 65.8%.
As to `COc1c(O)cc2oc3cc(O)c(CC=C(C)C)c(O)c3c(=O)c2c1C/C=C(\C)CCC=C(C)C`, the growth is 33.5% in the experiment with NCI-H23 lung; 105% in the experiment on NCI-H226 lung; 90.1% with NCI-H322M lung; 41.2% in the experiment on HOP-62 NSCLC; 33.6% with NCI-H460 lung; 45.1% with A549/ATCC NSCLC. For the same compound, the growth with 786-0 renal is 30.2%; in the experiment on COLO 205 colon, 81.7%; in the experiment on DU-145 prostate, 81.1%; with K-562 leukemia it was 27.2%; with MALME-3M melanoma, 127%; in the experiment on MDA-MB-231 breast it was 5.81% (active). The growth in the experiment with RXF 393 renal is -22.5% (active); in the experiment with SF-268 CNS, 64.7%; in the experiment on SF-295 CNS it was 87.2%; in the experiment with SF-539 CNS, 93.2%; with UACC-257 melanoma it was 103%; in the experiment with M14 melanoma, 52%. Further, the growth in the experiment on HCT-15 colon was 73%.
